# From publication PMC4336329 (PLoS ONE, 2015)
# In all, about 310,000 compounds went through this assay and about 2,200 (0.71%) showed an effect of 50% or more. The effect is printed as a negative number. Shown is part of a subset that was picked to be rich in strong results.
# Biological target: human ether-à-go-go-related gene (hERG) potassium channel (human, UniProt Q12809)
# Experiment: primary screen, population patch clamp on CHO cells stably expressing hERG; higher = less effect of the substance
# Sequence of human ether-à-go-go-related gene (hERG) potassium channel (Q12809 whole entry, looked up): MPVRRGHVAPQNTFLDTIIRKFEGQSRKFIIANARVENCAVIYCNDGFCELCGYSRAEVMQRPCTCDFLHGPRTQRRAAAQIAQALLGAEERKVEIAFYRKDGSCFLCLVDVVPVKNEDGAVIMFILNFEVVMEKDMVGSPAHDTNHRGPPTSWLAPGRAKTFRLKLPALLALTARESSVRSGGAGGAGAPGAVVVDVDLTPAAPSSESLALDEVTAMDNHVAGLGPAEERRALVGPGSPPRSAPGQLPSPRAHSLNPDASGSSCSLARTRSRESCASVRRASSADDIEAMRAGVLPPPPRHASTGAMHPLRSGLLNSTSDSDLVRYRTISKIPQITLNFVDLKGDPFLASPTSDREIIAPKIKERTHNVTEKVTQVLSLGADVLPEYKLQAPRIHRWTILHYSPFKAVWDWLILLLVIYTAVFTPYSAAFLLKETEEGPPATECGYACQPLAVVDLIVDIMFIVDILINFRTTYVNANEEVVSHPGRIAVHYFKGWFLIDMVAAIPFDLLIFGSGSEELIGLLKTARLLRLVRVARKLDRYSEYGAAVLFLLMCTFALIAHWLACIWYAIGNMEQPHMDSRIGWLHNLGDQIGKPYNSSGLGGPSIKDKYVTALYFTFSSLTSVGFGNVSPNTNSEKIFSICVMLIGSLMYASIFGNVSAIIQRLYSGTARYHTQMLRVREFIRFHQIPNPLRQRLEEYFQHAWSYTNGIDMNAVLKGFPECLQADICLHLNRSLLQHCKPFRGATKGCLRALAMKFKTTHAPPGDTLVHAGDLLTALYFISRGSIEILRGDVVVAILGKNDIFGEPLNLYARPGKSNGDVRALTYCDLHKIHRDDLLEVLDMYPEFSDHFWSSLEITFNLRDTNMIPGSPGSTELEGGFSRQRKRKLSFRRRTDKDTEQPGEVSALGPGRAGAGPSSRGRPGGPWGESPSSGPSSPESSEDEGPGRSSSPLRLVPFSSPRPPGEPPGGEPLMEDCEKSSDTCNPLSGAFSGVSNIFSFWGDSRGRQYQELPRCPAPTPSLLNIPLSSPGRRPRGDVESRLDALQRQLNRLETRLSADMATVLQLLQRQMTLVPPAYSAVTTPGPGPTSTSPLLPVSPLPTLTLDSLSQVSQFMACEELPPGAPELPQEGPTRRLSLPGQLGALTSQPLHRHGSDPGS
row,Compound,"hERG current change (%, negative = inhibition) at 1uM [%]"
1,Cc1nnc2ccc(-c3cccc(NC(=O)c4ccco4)c3)nn12,1.54
2,N#Cc1c2c(c(Nc3ccccc3)n3c1nc1ccccc13)CCC2,10.4
3,Brc1ccc2c(c1)OCCOCCOc1cc(Br)ccc1OCCOCCOCCO2,-6.77
4,Cc1cc(=O)[nH]c(N/N=C/c2c(C)nn(-c3ccc(F)cc3)c2Cl)n1,-3.02
5,COC(=O)c1ccc2c(c1)C(C)(C)C(/C=C/c1ccccc1O)=[N+]2C.[I-],-7.78
6,CC(C)CCN1CCN(CC(c2ccccc2)c2ccccc2)CC1CCO (stereo not drawn),-81.9
7,COc1ccccc1C(=O)Nc1ccnn1C1CCN(Cc2cnc(N(C)C)s2)CC1,-24.7
8,COc1cccc(C2CCCN2Cc2nc(CC3CC3)no2)c1 (stereo not drawn),14.5
9,COc1ccc(CN(C(=O)CN2C(=O)c3ccccc3S2(=O)=O)C(C(=O)NCC2CCCO2)c2ccncc2)cc1 (stereo not drawn),0.0687
10,CCOP(=O)(OCC)/C(C#N)=C/c1ccc([N+](=O)[O-])cc1,-4.07
11,Cc1cc(/C([O-])=C(/C(=S)Nc2ccccc2)[n+]2ccccc2)c(C)n1-c1ccccc1,9.1
12,COC(=O)C1=C(C(=O)OC)SC2(S1)C(C(=O)OC)=C(C(=O)OC)SC1=C2c2cc(C)cc(C)c2NC1(C)C,19.8
13,COc1ccccc1CNC(=O)C(NS(=O)(=O)c1ccc2c(c1)OCCO2)C(C)C (stereo not drawn),6.69
14,CN(Cc1ccc(F)cc1)C(=O)c1ccc(NC(=O)CC2SC(N3CCCC3)=NC2=O)cc1 (stereo not drawn),8.82
15,CNC(=S)Nc1ccc(C(N)=O)cc1,10.2
16,Cc1ccc(NC(=O)CCC(=O)NNC(=O)COc2ccccc2)c(C)c1,7.32
17,C(=NCCCN1CCOCC1)c1ccc2c(c1)OCO2,16.1
18,COc1cccc(OC)c1OCCCCN1CCC(Cc2ccccc2)CC1.O=C(O)C(=O)O,-78.6
19,O=C1OCCC1Sc1nnc(-c2ccc3c(c2)OCO3)n1-c1ccccc1 (stereo not drawn),4.75
20,Cc1nc2ccccn2c(=O)c1CCN1CCC(C(=O)c2ccc(F)cc2)CC1,-66.2
21,Cc1c(N=C2NC(=O)/C(=C/c3cccc([N+](=O)[O-])c3)S2)c(=O)n(-c2ccccc2)n1C,12.1

row,Compound,"hERG current change (%, negative = inhibition) at 1uM [%]"
1,CCOc1ccc(S(=O)(=O)N2CCC(C(=O)N3CCN(c4ccccc4F)CC3)CC2)cc1C,-1.32
2,O=C(Cn1cc2c(n1)CCCCC2)N1CCCCC1,9.12
3,Cc1ccc(SCCOCCN2CCc3ccccc3C2)cc1,-6.57
4,CC1CCCN(CCCOc2ccc([N+](=O)[O-])cc2)C1.O=C(O)C(=O)O (stereo not drawn),-77.4
5,COc1ccc(C2=[N+]([O-])C(C)(C)N(O)C2(C)C)cc1,10.1
6,COc1ccc(NC(=O)COc2cccnc2[N+](=O)[O-])cc1OC,15.8
7,CCOC(=O)C1(Cc2ccc(Cl)cc2)CCN(C(=O)c2cscn2)CC1,-12.4
8,O=S(=O)(c1ccc(OCC(O)CN2CCC(Cc3ccccc3)CC2)cc1)N1CCOCC1 (stereo not drawn),-10.3
9,COc1ccc(C(=O)NC2CC2)cc1OC1CCN(Cc2ccc(F)cc2F)CC1,-75.1
10,CCOc1cc(S(=O)(=O)N2CCN(CC)CC2)ccc1Cl,6.75
11,COc1ccc(N(CC(=O)NCc2ccc(C)cc2)S(=O)(=O)c2c(C)[nH]c(=O)[nH]c2=O)cc1,16
12,COCCNC(=O)c1ccc(CSc2nc3ccccc3s2)cc1,3.95
13,CCC(=O)N1CCN(c2ccc(NC(=O)COc3ccc(CC)cc3)cc2)CC1,10.9
14,NS(=O)(=O)c1ccc(CCNC(=O)CNC(=O)c2ccccc2F)cc1,11.3
15,N#Cc1ncc(-c2ccc3c(c2)OCCOCCOCCOCCOCCO3)nc1C#N,-84.8
16,CCOc1ccccc1NC(=O)C(c1ccccc1)N1CCN(CC(=O)N2CCOCC2)CC1 (stereo not drawn),-79.7
17,CC(C)N(C)NC(=S)Nc1ccccc1,8.22
18,CC(C)CCN1CCN(Cc2ccc3nsnc3c2)CC1CCO (stereo not drawn),-21.3
19,CCOC(=O)c1nc2cc3n(c(C)c-2c1C)C(C)C(CC)=C3C.Cl (stereo not drawn),-39.5
20,CCN(CC(=O)N1CCOCC1)S(=O)(=O)c1ccccc1,12.4
21,COc1ccc(CCN(C)C2CCCN(S(C)(=O)=O)C2)cc1OC (stereo not drawn),6.5

row,Compound,"hERG current change (%, negative = inhibition) at 1uM [%]"
1,C=CCc1ccccc1OCC(O)CN1CCN(c2ccccc2OC)CC1.Cl (stereo not drawn),-52.3
2,Cc1sc(-c2ccccn2)nc1OC(=O)c1ccc(F)cc1F,16.2
3,CC(=O)Oc1c(C)c2c3c(c1OC(C)=O)[C@@H](C)CC[C@@H]3[C@@H](C)C[C@H]2C=C(C)C,11.1
4,COc1ccc2c(C=O)c[nH]c2c1,6.81
5,Cc1ccc(N(CC(O)CN(C)C)S(=O)(=O)c2ccccc2)cc1.Cl (stereo not drawn),-62.8
6,CCOC(=O)N1CCN(C(=O)C2CCCN(c3nc4ccc(OCC)cc4s3)C2)CC1 (stereo not drawn),-3.97
7,CCN(C(=O)CSc1nc2ccccc2c(=O)n1-c1ccc(C)cc1)C1CCS(=O)(=O)C1 (stereo not drawn),1.16
8,OCCC1CN(CC(c2ccccc2)c2ccccc2)CCN1C1CCCC1 (stereo not drawn),-74.5
9,CC1CCN(S(=O)(=O)c2ccc3c(c2)c(=O)c(C(=O)NC2CCCC2)cn3C)CC1,9.59
10,O=C(CN1CCN(c2cccc(Cl)c2)CC1)Nc1ccc([N+](=O)[O-])cc1C(=O)Nc1ccccc1F,11.4
11,COc1cc(OC)cc(C(=O)Nc2ccc3c(c2)OCCO3)c1,7.93
12,CN1CC(C(=O)c2ccc(Cl)cc2)C(c2ccccc2)C1 (stereo not drawn),6.78
13,N#Cc1ccc(OCC(=O)N2CCN(S(=O)(=O)c3ccc(Cl)s3)CC2)cc1,-22.7
14,CN(C)CCNC(C(=O)Nc1cccc(C(F)(F)F)c1)c1ccccc1.O=C(O)C(=O)O (stereo not drawn),-14.6
15,COc1ccc(OCCN2CCN(C(=O)c3ccc(OC(F)F)c(OC)c3)CC2)cc1,-62.6
16,COc1ccccc1S(=O)(=O)Cc1ccc(C(=O)NCCCN2CCN(c3ccc(F)cc3)CC2)o1,-68.3
17,O=C(CCN1CCN(c2ccccc2F)CC1)Nc1ccc(F)cc1,14.4
18,CCN(CC)CCN(C(=O)C1=COCCO1)c1nc2cc3c(cc2s1)OCO3.Cl,-63.3
19,N=c1c2c(-c3ccccc3)c(-c3ccccc3)n(Cc3ccco3)c2ncn1CCCN1CCOCC1,-91.3
20,O=C(c1cc2ccccc2oc1=O)N(Cc1cccs1)Cc1ccccc1Cl,2.42
21,CN(C)c1ccc(/C=N/NC(=O)c2ccc3c(c2)OCO3)cc1,1.12

row,Compound,"hERG current change (%, negative = inhibition) at 1uM [%]"
1,O=C(CSc1nnc(-c2cccnc2)n1-c1ccccc1)NCc1ccc2c(c1)OCO2,-47.9
2,COc1cccc(CC2(CO)CCCN(Cc3ccc(CN4CCCCC4)s3)C2)c1 (stereo not drawn),0.717
3,CCOC(=O)c1ccc(NS(=O)(=O)c2ccc3oc(=O)[nH]c3c2)cc1,7.04
4,COCCCC1CCN(C(=O)C2CCC(=O)N(CC3CCCCC3)C2)CC1 (stereo not drawn),2.85
5,Fc1cccc(NC(=S)NNc2ccccc2)c1,10.7
6,O=C(OCc1nnc(-c2ccccc2)o1)c1cn(-c2ccccc2)nc1-c1ccccc1,-1.95
7,CCOc1cc(/C=N/NC(=O)c2cccnc2)ccc1OCC(N)=O,10.8
8,CCCn1nc2ccccc2c1P(=O)(N1CCOCC1)N1CCOCC1,-0.888
9,O=C(Nc1ccnn1C1CCN(Cc2ccc(CO)o2)CC1)c1ccccc1Cl,6.94
10,CCOc1ccc(NC(=O)CN2CCN(CC(=O)Nc3ccc(C(=O)OC)cc3)CC2)cc1,-48
11,CC(C)(C)Nc1nc(Cl)nc(N(C#N)CN2C(=O)c3ccccc3S2(=O)=O)n1,16.1
12,CC(=O)c1ccc(NC(=O)CN2CCC(C(=O)c3ccc(F)cc3)CC2)cc1,6.3
13,CCn1cc(CN(C)C(=O)/C=C/c2ccc([N+](=O)[O-])cc2)c(C)n1,-35.3
14,O=C(NC(=S)Nn1cnc2c(cnn2-c2ccccc2)c1=O)c1ccc(Cl)cc1,11.4
15,Cc1ccc(Nc2nc(N)nc(CSc3nc(C)cc(C)n3)n2)cc1,8.5
16,Cn1c(=O)[nH]c(=O)c2c1nc(SCCN1CCCCC1)n2CCCc1ccccc1,-57.3
17,CC(C)CSc1nc2ccccc2[nH]1,13
18,N=c1c(S(=O)(=O)c2ccc(Br)cc2)cc2c(=O)n3ccccc3nc2n1C1CCCC1,14.3
